# Screens as filed in PubChem BioAssay.
# Marburg entry inh: qHTS for inhibitors of binding or entry into cells for Marburg Virus; Marburg virus pseudotyped entry inhibition, cell reporter; Potency, µM (doses to about 37.8 µM), for inactives: at the highest dose activity change, negative = inhibition, usual class: inhibitors; 1.8% of 300,000 active; AID 540276, 2011; calls by dose curve; tested in HEK293 cells; note: potency is the fitted concentration of half-maximal effect
# FMDV inh: High Throughput Screening for Foot and Mouth Disease Virus Antivirals; FMDV antiviral cell-based qHTS; Potency, µM (highest dose often 57.9 µM), without a hit: top-dose activity change, negative = inhibition, actives largely listed as inhibitors; 1.2% of 410,000 active; AID 1159524, 2015; calls by dose curve; tested in HEK293T cells; note: read-out not given here; potency is the fitted concentration of half-maximal effect; nearly all actives have a fitted effect of over 45% in size
# HCMV inh: qHTS Assay for inhibitors of the human cytomegalovirus (HCMV) | activity change, negative = inhibition, % at 57.5 µM | HFF cells, HCMV-luciferase reporter, 72 h; active compounds read low | 4.5% of 410,000 active; in the data active = activity change below about -60%; inconclusive = no clear call, values can overlap the other calls; inactive = above about -39%
#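 After 16 h attachment at 37C, HFF cells received test compound and HCMV-luciferase (1 PFU/cell); reporter luminescence read 72 h later, data normalized against buffer-only and known inhibitor Salinomycin.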
# LASV entry inh: qHTS for Inhibitors of binding or entry into cells for Lassa Virus | Lassa virus pseudotype entry inhibition, cell reporter | Potency, µM (top dose mostly 37.9 µM), without a hit: at the highest dose activity change, negative = inhibition, usual class: inhibitors | 1.2% of 300,000 active; calls by dose curve; tested in HEK293 cells; note: potency is the fitted concentration of half-maximal effect; nearly all actives have a fitted effect of over 50% in size
# HCV inhibitor: qHTS Assay for Inhibitors of Hepatitis C Virus (HCV) | 3.4% of 340,000 active | AID 651820, 2012 | Huh7.5.1 HCVcc-Cre infection, luciferase reporter, 44 h | Potency, µM (highest dose often 41.8 µM), for the others: top-dose activity change, negative = inhibition, actives largely listed as inhibitors; active = well fitted inhibition curve with a large enough effect; inconclusive = small, poorly fitted or top-dose-only effect, or another doubt; inactive = no such curve, though single readings can be large or run the other way; note: potency is the fitted concentration of half-maximal effect
#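 Infectious HCV cell culture screen: compound-treated cells (1,000/well, pre-plated 4 h) are infected with HCVcc-Cre at roughly 0.5 moi and grown 44 h. Infection is quantified by luciferase signal after 15 min substrate incubation at room temperature.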
# Numbers without * were called inactive; ? = inconclusive; . = no result given; + = active, no number; ! = repeats disagree; [ ] = another dose, or the depositor's remark. An excerpt weighted towards active compounds, which were near 7.9% of everything screened. % is set by controls: 0 for no effect and ±100 for the full control effect.
SMILES,Marburg entry inh,FMDV inh,HCMV inh,LASV entry inh,HCV inhibitor
COc1cc(NC(=O)COC(=O)c2[nH]c(C)c(C(C)=O)c2C)cc(OC)c1,?,?,?,-22%[46.1 µM],10µM*
CN(C)S(=O)(=O)c1cccc(NC(=O)c2ccc(S(=O)(=O)N3CCCC3)cc2)c1,0%,0%,-16,1%,10µM*
COc1ccc(-c2cc(C3CCN(CC(O)C(F)(F)F)CC3)[nH]n2)cc1 (stereo not given),.,-1%,-18,.,-13%
CC(C)c1ccc(Nc2nc(N3CCOCC3)nc(N3CCOCC3)n2)cc1,.,?,2,.,.
COC(=O)c1sc(NC(=O)c2oc3ccccc3c2C)nc1C,0%,17%,139,?,13%
O=C(OCc1ccccc1)N1CCC2CC1c1ccc(-c3cccc(F)c3)cc12 (stereo not given),.,19%,-6,.,.
Cc1ccc(S(=O)(=O)N(C)C)cc1NC(=O)CSc1nc2ncc(Cl)cc2[nH]1,-3%,?,5,-2%,2.5µM*
O=C(Cn1ncc(Cl)c(Cl)c1=O)NC1CCCCC1,.,35µM*,0,.,2.8µM*
COc1ccccc1NC(=O)COc1ccc(/C=N/NC(=O)CSCc2ccc(Cl)cc2)cc1,?,18µM*,-18,5%,?
CC(C)(C)c1ccc(S(=O)(=O)N2CCC(NC(=O)c3ccco3)CC2)cc1,?,-7%,-8,-5%,19%
Oc1ccccc1/C=N/Nc1nc2ccccc2o1,?,5%,+,?,?
CC(C)(C)C(=O)NCCCc1nc2ccccc2n1CCCOc1ccc(Cl)cc1,?,20µM*,-84*,?,?
COc1cc(C(=O)OCC(=O)N2c3ccccc3NC(=O)C2(C)C)ccc1OCC(C)C,?,?,-12,?,6.3µM*
Cc1ccccc1Cn1c2ccccc2c2cnn(CC(=O)NCc3cccc(Cl)c3)c(=O)c21,-21%[46.1 µM],-10%,-78*,-24%[46.1 µM],.
CC(C)c1cccc(-c2csc(C(C)(O)c3ccc(F)c(F)c3)n2)c1 (stereo not given),.,1%,-77*,.,.
O=C(c1ccc2c(c1)N(Cc1cccc(Cl)c1)C(=O)c1ccccc1S2(=O)=O)N1CCCCCC1,.,3%,-65*,?,.
Oc1nc(Nc2cccc(Cl)c2)sc1/C=C1\C=Nc2ccccc21,?,?,-20,?,-23%
CCc1nc2ccccc2c(C(=O)OCC(=O)N(CCOC)c2c(N)n(Cc3ccccc3)c(=O)[nH]c2=O)c1C,?,-25%,?,6%,14µM*
COC(=O)CCC(=O)NC(=S)Nc1sc(C)c(C)c1C(N)=O,-24%,14%,?,?,1%
CCc1nc2ccc(C(=O)Nc3ccc(NC(C)=O)cc3)cn2c1N(C)CCCc1ccccc1,.,0%,-20,.,.
C[C@H](CO)N1C[C@H](C)[C@@H](CN(C)C)Oc2c(NC(=O)C3CC3)cccc2C1=O,.,28%,-22,.,3.2µM*
O=C(Nc1ccc(F)cc1F)c1csc(-c2ccccc2)n1,29%[46.1 µM],35%,36,6%,?
CCN1C(=O)c2ccccc2Sc2ccc(C(=O)NCCC(C)C)cc21,?,15%,20,?,?
CCN1C(=O)N(C)C(c2ccccc2)C(C(C)=O)=C1C (stereo not given),13%[14.2 µM],.,.,.,.
CC1CN(C(=O)c2ccc(Cl)c(S(=O)(=O)NCc3ccco3)c2)CC(C)O1 (stereo not given),.,-3%,14,.,7%
SMILES,Marburg entry inh,FMDV inh,HCMV inh,LASV entry inh,HCV inhibitor
O=C(CCCN1CCC(O)(c2ccc(Cl)cc2)CC1)c1ccc(F)cc1,10µM*,-16%,17,?,?
COc1ccc(/C=C/C(=O)Nc2ccccc2F)cc1S(=O)(=O)N1CCOCC1,?,25µM*,-19,?,10µM*
Cc1c(NC(=O)C(C)Oc2cccc(F)c2)c(=O)n(-c2ccccc2)n1C (stereo not given),.,-23%,-13,.,7%
COc1ccc(-c2noc(CSc3nnc(Cc4ccccc4)n3-c3ccc(Cl)cc3)n2)cc1,?,-20%,-2,4.1µM*,14µM*
COc1ccc(N(CC(=O)Nc2ccc(Cl)cc2)S(=O)(=O)c2c(C)n[nH]c2C)cc1,.,-15%,?,.,-18%
COc1cc(CN2CCC(N3CCC(C(=O)N4CCCC4)CC3)CC2)cc2c1OCO2,?,-9%,45,-14%[46.1 µM],10µM*
Cc1cccc(OCC(=O)Nc2ccc(N3CCN(C(=O)c4ccco4)CC3)cc2)c1,?,16µM*,-68*,?,?
CN(C)[C@H]1CCN([C@@H]2C[S+](=O)([O-])N[C@@H]2COCc2ccccc2)C1,.,.,.,4%[46.1 µM],.
Cc1cccc(N2C(=O)c3cccc4c(N(C)CCO)ccc(c34)C2=O)c1,?,?,.,-8%,11µM*
CC(C)CCCN1CCN=C1N(C)C,.,-10%,-74*,.,13%
Cc1cccc(CN(Nc2ccccc2)c2ccccc2)n1,.,-7%,?,.,.
O=C(Nc1nc(-c2ccccn2)cs1)c1ccc([N+](=O)[O-])o1,?,2%,45,?,8.9µM*
Clc1ccc(Cl)c2sc(N3CCOCC3)nc12,-2%[46.1 µM],35%,8,?,13µM*
CCOC(=O)c1ccc(NC(=O)Nc2ccc(OC)c(OC)c2)cc1,4%,-13%,?,0%,25µM*
Cc1ccc(CCC(=O)Nc2ccc(Cl)cc2Cl)o1,.,25%,-66*,.,.
COc1ccccc1CC(NC(C)=O)C(=O)NC1CCN(C(=O)Nc2ccc(F)cc2)CC1 (stereo not given),-11%[46.1 µM],-8%,-32,12%[46.1 µM],5%
Cc1csc(NC(=O)c2ccc(S(=O)(=O)N3CCCC3)cc2)n1,.,16%,-1,.,-1%
Nc1ncnc2c1ncn2CCc1ccccc1,?,9%,?,2%[46.1 µM],1%
Cc1ccc(NC(=O)COc2cccnc2[N+](=O)[O-])cc1S(=O)(=O)N1CCCCC1,?,40µM*,-35,?,?
COC(=O)C(=Cc1ccc(-c2ccsc2C(=O)OC)o1)C(=O)OC,-31%[14.2 µM],-10%,19,-2%,-5%
O=C(Cc1ccccc1)N/N=C/c1ccc(-c2ccc([N+](=O)[O-])cc2)o1,5%,-1%,-61*,-24%,-4%
O=c1n(-c2ccccc2)c(=O)n2n1CC[C@H]1/C(=N\OC[C@@H](O)COCc3ccco3)[C@H]3O[C@@H]3[C@@H](O)[C@@H]12,-23%[14.2 µM],.,.,.,.
Cc1nn(Cc2ccc(Cl)cc2)c(C)c1NC(=O)CCCn1nc(C)c([N+](=O)[O-])c1C,13µM*,-27%,-21,?,-7%
